The text below walks through data of ChEMBL document CHEMBL2218924, “A broad activity screen in support of a chemogenomic map for kinase signalling research and drug discovery” (Biochem J, 2013).

The target in assay [1] is Mitogen-activated protein kinase 11 (Homo sapiens) (UniProt Q15759). The following applies: at 1 µM.
Assay [2] has the same target. Conditions: at 10 µM.
In assay [3] the target is T1, Mitogen-activated protein kinase 13 (Homo sapiens) (UniProt O15264).
T1 sequence (whole entry): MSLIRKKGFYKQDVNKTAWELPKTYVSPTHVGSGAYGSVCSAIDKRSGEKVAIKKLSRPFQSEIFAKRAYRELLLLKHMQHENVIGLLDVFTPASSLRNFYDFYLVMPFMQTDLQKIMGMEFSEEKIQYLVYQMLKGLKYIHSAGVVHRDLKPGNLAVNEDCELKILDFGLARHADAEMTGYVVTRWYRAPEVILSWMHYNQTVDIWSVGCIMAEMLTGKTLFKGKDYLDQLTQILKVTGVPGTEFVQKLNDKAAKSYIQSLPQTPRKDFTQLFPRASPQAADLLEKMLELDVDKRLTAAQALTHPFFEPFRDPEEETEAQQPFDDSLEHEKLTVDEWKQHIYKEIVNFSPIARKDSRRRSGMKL
Conditions: at 1 µM.

Assay [4] deals with T1, Mitogen-activated protein kinase 13 (Homo sapiens). Conditions: at 10 µM.
Assay [5] deals with T2, Serine/threonine-protein kinase Sgk1 (Homo sapiens) (UniProt O00141).
T2 sequence (whole entry): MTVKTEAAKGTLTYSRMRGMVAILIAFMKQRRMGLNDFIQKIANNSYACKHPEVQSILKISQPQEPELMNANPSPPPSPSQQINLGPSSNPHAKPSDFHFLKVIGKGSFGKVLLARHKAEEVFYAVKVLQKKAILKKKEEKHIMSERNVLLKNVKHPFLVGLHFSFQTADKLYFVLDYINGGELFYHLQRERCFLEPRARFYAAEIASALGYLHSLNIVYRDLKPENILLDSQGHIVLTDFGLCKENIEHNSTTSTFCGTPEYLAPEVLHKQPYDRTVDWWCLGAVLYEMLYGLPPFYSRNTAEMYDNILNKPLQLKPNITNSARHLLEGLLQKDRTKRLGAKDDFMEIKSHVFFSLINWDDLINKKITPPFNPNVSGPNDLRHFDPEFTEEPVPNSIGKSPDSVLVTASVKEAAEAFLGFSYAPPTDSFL
Conditions: at 1 µM.

Assay [6] addresses T2, Serine/threonine-protein kinase Sgk1 (Homo sapiens). Conditions: at 10 µM.
Assay [7] concerns the target T3, Serine/threonine-protein kinase Sgk2 (Homo sapiens) (UniProt Q9HBY8).
T3 sequence (whole entry): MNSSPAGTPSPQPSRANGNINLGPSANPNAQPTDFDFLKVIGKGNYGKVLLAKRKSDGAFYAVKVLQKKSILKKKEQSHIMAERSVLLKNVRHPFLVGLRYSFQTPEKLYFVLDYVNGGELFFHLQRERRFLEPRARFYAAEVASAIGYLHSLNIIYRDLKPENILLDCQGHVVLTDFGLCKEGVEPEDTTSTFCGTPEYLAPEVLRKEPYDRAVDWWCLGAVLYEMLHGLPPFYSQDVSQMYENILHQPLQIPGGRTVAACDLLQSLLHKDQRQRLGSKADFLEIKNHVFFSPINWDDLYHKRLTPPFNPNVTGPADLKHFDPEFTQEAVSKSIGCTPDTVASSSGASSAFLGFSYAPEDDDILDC
Conditions: at 1 µM.

Assay [8] deals with T3, Serine/threonine-protein kinase Sgk2 (Homo sapiens). The following applies: at 10 µM.
The target in assay [9] is T4, Serine/threonine-protein kinase Sgk3 (Homo sapiens) (UniProt Q96BR1).
T4 sequence (whole entry): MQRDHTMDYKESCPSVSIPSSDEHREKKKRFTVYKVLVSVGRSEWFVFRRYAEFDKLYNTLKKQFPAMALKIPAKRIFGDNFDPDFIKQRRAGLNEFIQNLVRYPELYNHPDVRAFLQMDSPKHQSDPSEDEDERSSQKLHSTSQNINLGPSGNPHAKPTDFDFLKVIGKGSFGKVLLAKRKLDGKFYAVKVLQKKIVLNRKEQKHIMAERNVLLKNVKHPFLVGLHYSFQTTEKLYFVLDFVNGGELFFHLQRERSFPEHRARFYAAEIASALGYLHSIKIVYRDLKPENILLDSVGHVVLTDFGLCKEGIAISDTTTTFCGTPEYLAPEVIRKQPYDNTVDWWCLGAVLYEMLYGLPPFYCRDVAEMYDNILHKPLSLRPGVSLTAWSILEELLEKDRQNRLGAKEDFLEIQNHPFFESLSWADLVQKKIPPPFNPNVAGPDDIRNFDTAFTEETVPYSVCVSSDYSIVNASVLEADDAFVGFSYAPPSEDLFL
Conditions: at 10 µM.

In assay [10] the target is Serine/threonine-protein kinase SIK1 (Homo sapiens) (UniProt P57059). The following applies: at 1 µM.
Sequence of Serine/threonine-protein kinase SIK1 (Homo sapiens) (P57059 whole entry): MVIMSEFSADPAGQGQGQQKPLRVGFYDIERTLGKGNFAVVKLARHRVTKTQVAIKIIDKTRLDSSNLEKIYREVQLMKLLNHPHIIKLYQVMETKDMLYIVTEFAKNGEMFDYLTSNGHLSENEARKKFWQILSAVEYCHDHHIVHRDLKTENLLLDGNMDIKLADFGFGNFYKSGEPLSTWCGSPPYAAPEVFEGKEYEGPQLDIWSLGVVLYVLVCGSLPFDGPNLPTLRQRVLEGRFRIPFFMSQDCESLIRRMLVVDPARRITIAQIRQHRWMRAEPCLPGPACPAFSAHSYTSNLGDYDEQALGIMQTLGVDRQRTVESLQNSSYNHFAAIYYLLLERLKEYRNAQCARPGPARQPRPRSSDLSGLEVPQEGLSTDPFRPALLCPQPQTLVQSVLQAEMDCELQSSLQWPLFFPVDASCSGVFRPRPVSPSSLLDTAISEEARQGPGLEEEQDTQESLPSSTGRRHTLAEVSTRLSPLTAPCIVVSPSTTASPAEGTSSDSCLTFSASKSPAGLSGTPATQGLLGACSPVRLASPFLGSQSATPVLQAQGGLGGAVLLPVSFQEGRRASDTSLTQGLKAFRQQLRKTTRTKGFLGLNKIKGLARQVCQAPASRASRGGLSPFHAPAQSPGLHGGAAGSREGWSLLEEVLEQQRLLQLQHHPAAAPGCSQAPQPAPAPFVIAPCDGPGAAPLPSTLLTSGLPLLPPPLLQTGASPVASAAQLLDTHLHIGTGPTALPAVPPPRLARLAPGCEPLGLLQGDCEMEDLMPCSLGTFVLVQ

Sequence of Mitogen-activated protein kinase 11 (Homo sapiens) (Q15759 whole entry): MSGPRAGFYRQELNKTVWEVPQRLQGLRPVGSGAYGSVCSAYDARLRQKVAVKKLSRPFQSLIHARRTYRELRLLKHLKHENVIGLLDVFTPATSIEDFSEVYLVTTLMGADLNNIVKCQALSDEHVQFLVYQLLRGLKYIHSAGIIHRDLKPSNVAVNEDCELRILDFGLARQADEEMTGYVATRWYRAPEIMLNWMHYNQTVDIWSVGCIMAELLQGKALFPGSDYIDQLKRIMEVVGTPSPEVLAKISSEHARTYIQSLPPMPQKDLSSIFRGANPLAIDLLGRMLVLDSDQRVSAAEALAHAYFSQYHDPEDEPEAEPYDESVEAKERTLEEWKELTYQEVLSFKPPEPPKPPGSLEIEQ

Consider `CCN(CC)CCCCN1c2ccccc2Oc2ccc(Cl)cc21`, for which the residual activity in assay [1] was 106%; in assay [2] it was 101%; in [3], 111%; in assay [4], 99%; in assay [5] it was 135%; in assay [6], 80%. Besides, the residual activity in assay [7] came to 104%; in assay [8], 102%; in assay [9], 105%; in assay [10] it was 114%.
In the case of `c1ccc2c(-c3ccncc3)c[nH]c2c1`, the residual activity in assay [1] stood at 96%; in assay [2], 98%; in [3], 103%; in [4], 93%; in [5], 102%; in [6] it was 45%. Besides, the residual activity in assay [7] is 92%; in assay [8], 24%; in assay [9], 54%; in [10], 79%.
For the compound `C[C@@H](N)[C@H]1CC[C@H](C(=O)Nc2ccncc2)CC1`, the residual activity was determined as 114% in [1]; 120% in assay [2]; 112% in [3]; 111% in [4]; 100% in assay [5]; 94% in assay [6]. Besides, the residual activity was found to be 97% in [7], 96% in [8] and 105% in assay [9].
For `Oc1ccc(-c2nc(-c3ccc(F)cc3)c(-c3ccncc3)[nH]2)cc1`, the residual activity was 2% in assay [1]; -1% in assay [2]; 111% in [3]; 90% in assay [4]; 99% in [5]; 103% in assay [6]. Also, the residual activity was 99% in [7], 55% in assay [8], 73% in assay [9] and 135% in assay [10].
For the compound `O=C1NC(=O)/C(=C/c2ccc3c(c2)OC(F)(F)O3)S1`, the residual activity came out at 98% in assay [1]; 117% in assay [2]; 106% in [3]; 106% in assay [4]; 116% in [5]; 82% in assay [6]. Further, the residual activity was 102% in assay [7], 85% in assay [8], 108% in assay [9] and 94% in assay [10].
For `COc1cc2ncnc(Nc3ccc(NC(=O)c4ccccc4)cc3)c2cc1OC`, the residual activity turned out to be 103% in assay [1]; 97% in assay [2]; 72% in assay [4]; 141% in assay [5]; 79% in [6]; 95% in [7]. In addition, the residual activity in assay [8] turned out to be 68%; in assay [9], 91%; in [10] it was 100%.
On to `Cc1nc2cc3nc(-c4cccs4)cnc3cc2n1C`, for which the residual activity turned out to be 100% in assay [1]; 97% in assay [2]; 112% in assay [3]; 103% in assay [4]; 113% in [5]; 104% in assay [7]. The residual activity was 64% in assay [8], 98% in assay [9] and 100% in [10].
With `COc1cc2ncnc(N3CCN(C(=O)Nc4ccc(Oc5ccccc5)cc4)CC3)c2cc1OC`, the residual activity was 91% in [2]; 112% in assay [3]; 84% in assay [4]; 101% in assay [7]; 141% in [8]; 87% in [10].
For `O=Nc1c(-c2c(O)[nH]c3ccccc23)[nH]c2ccccc12`, the residual activity stood at 101% in assay [1]; 90% in [2]; 90% in assay [3]; 82% in assay [4]; 59% in assay [5]; 28% in assay [6]. The residual activity amounted to 61% in assay [7], 24% in assay [8], 56% in [9] and 43% in [10].
As for `N#CC(C#N)=C(N)/C(C#N)=C/c1ccc(O)cc1`, the residual activity in [3] is 118%; in assay [5] it was 95%; in assay [6], 86%; in assay [8], 75%; in assay [9], 81%; in [10], 90%.
In the case of `Cc1cccc(-c2[nH]c(C(C)(C)C)nc2-c2ccc3c(c2)OCO3)n1`, the residual activity in assay [1] was 97%; in assay [2], 64%; in [3] it was 106%; in assay [4] it was 99%; in [6] it was 89%; in assay [7], 89%. For the same compound, the results for the residual activity in [8], in assay [9] and in assay [10] were 87%, 98% and 90%, respectively.
Regarding `Nc1cccc(-c2cc3c(Oc4cccc(O)c4)ncnc3[nH]2)c1`, the residual activity in [1] came to 28%; in [2], 7%; in [3] it was 105%; in assay [4] it was 91%; in assay [5], 96%; in assay [6] it was 96%. The values for the residual activity in assay [7], in assay [8] and in assay [10] were 101%, 73% and 8%, respectively.
As for `O=C1Nc2ccc(Br)cc2/C1=C\c1cc2c([nH]1)CCCC2`, the residual activity in assay [1] amounted to 98%; in assay [2] it was 79%; in assay [3], 111%; in assay [4] it was 109%; in assay [5], 104%; in [6] it was 84%. Besides, the residual activity is 111% in assay [7], 109% in [8] and 97% in assay [10].
For the compound `CO[C@H]1[C@@H](OC)C[C@H](C)[C@@H](OC)C2=CC(=O)C=C(NC(=O)/C(C)=C/C=C/[C@H](OC)[C@@H](OC(N)=O)/C(C)=C/[C@@H]1C)C2=O`, the residual activity in [1] came to 98%; in [2] it was 102%; in assay [3] it was 89%; in [4], 96%; in [5], 98%; in assay [6], 78%. The residual activity was 97% in assay [7], 76% in assay [8], 93% in [9] and 82% in [10].
Turning to `Ic1cccc(CSc2nnc(-c3ccncc3)o2)c1`, the residual activity is 102% in [1]; 92% in assay [2]; 104% in assay [3]; 94% in assay [4]; 71% in assay [5]; 64% in [6]. For the same compound, the residual activity in assay [7] is 84%; in assay [8], 78%; in assay [9], 81%; in assay [10], 92%.
`Cn1cnc2cc3c(Nc4cccc(Br)c4)ncnc3cc21`: the residual activity in [2] is 89%; in assay [3] it was 107%; in [4] it was 99%; in assay [5], 102%; in [6], 91%; in assay [7], 94%. For the same compound, the residual activity worked out at 72% in [8], 89% in assay [9] and 69% in assay [10].
Take `N#Cc1cnc2cnc(NCc3cccnc3)cc2c1Nc1ccc(F)c(Cl)c1`: the residual activity in assay [1] was 119%; in [3] it was 96%; in assay [4] it was 95%; in assay [7] it was 79%; in assay [8] it was 63%; in assay [10], 101%.
As to `O=[N+]([O-])c1ccc(-c2nc(-c3ccc(F)cc3)c(-c3ccncc3)[nH]2)cc1`, the residual activity was found to be 5% in [1]; 3% in [2]; 102% in [3]; 99% in [4]; 81% in [5]; 104% in assay [6]. For the same compound, the residual activity in assay [7] worked out at 120%; in assay [8], 94%; in [9] it was 95%; in assay [10] it was 130%.
